Compound activity deposited in PubChem by National Center for Advancing Translational Sciences (NCATS).
FEN1 inhibitor = qHTS Assay for the Inhibitors of Human Flap endonuclease 1 (FEN1) | Recombinant FEN1 flap cleavage, fluorescence, 15 min | Potency, µM (doses to about 114 µM), inactives show at the highest dose activity change, negative = inhibition, usual class: inhibitors | hit rate 0.35% among 390,000 | AID 588795, 2011; also: potency is read from the fitted curve at half-maximal effect; % is scaled to controls: 0 for no effect and ±100 for the full control effect; nearly all actives have a fitted effect of over 65% in size
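Nuclease activity of 10 nM FEN1 was measured after 15 min of room-temperature exposure to titrated compounds, by adding 50 nM flap substrate and reading plates at 0 and 15 min.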
Pol iota inh = qHTS for Inhibitors of Polymerase Iota; Pol iota fluorescent replication assay, 10 min; hit rate 1% among 390,000; DNA polymerase iota (Homo sapiens), Q9UNA4; Potency, µM (titrated, usually from 115 µM), inactives show top-dose activity, negative = inhibition, hits mostly inhibitors; also: potency is read from the fitted curve at half-maximal effect
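Pol iota at 10 nM preincubated 15 min with compounds at room temperature; reaction started with fluorescent substrate, 50 nM final. Fluorescence read kinetically at 0 and 10 min; buffer-only wells as negative control.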
Pol kappa inh-1 = qHTS for Inhibitors of Polymerase Kappa; DNA polymerase kappa (Homo sapiens), Q9UBT6; purified Pol kappa, fluorescent DNA synthesis assay, 10 min; Potency, µM (doses to about 107 µM), for inactives: at the highest dose activity, negative = inhibition, most hits filed as inhibitors; hit rate 0.53% among 400,000; also: potency is read from the fitted curve at half-maximal effect; % is scaled to controls: 0 for no effect and ±100 for the full control effect
Target sequence (Q9UBT6 whole entry, looked up): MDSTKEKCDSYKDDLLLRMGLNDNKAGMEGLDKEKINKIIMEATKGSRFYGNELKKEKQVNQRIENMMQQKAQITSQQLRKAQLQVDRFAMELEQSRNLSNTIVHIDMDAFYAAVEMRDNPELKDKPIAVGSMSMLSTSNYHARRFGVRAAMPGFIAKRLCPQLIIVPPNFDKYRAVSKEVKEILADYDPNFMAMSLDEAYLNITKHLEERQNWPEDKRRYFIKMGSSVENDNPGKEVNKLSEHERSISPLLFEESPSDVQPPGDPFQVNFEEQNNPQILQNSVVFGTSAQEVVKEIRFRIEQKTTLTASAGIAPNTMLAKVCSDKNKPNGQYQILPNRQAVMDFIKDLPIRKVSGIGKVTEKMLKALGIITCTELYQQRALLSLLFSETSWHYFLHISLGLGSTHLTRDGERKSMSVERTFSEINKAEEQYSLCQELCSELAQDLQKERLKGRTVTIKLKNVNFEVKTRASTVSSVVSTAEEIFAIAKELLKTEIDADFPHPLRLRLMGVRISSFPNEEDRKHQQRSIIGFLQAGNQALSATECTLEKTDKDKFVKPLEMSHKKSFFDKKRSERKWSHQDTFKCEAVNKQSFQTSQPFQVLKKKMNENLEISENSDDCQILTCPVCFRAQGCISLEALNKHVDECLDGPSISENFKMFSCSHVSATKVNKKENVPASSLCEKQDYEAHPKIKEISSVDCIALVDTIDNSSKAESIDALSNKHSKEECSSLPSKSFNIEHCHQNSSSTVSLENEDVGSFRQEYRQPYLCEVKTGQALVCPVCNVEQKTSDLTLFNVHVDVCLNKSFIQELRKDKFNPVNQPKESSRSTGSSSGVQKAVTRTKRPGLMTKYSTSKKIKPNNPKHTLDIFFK
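Kinetic fluorescence screen: compound preincubated 15 min RT with 10 nM enzyme; 50 nM substrate (final) initiates; reads at 0/10 min.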
WRN inhibitor = qHTS for Inhibitors of WRN Helicase | Bifunctional 3'-5' exonuclease/ATP-dependent helicase WRN (Homo sapiens), Q14191 | hit rate 0.46% among 360,000 | AID 651768, 2012 | WRN helicase unwinding, fluorescent forked duplex, kinetic | Potency, µM (titrated, usually from 114 µM), inactives show at the top dose activity change, negative = inhibition, most hits filed as inhibitors; also: potency is read from the fitted curve at half-maximal effect; % is scaled to controls: 0 for no effect and ±100 for the full control effect; nearly all actives have a fitted effect of over 55% in size
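Primary qHTS, 1536-well format. 20 nM WRN + compound, 15 min RT; start with 100 nM forked fluorophore/quencher duplex, 2 mM ATP (final); kinetic read ex 525/em 598 nm.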
Pol eta inh-1 = qHTS for Inhibitors of Polymerase Eta; recombinant Pol eta, fluorescent DNA replication assay; hit rate 1.2% among 390,000; Potency, µM (doses to about 114 µM), for the others: top-dose activity change, negative = inhibition, usual class: inhibitors; DNA polymerase eta (Homo sapiens), Q9Y253; also: potency is read from the fitted curve at half-maximal effect; % is scaled to controls: 0 for no effect and ±100 for the full control effect
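Pol eta at 10 nM preincubated with compounds 15 min at room temperature; reaction started with fluorescent substrate (50 nM final) and read kinetically at 0 and 10 min.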
Pol beta inh = qHTS Assay for Inhibitors of DNA Polymerase Beta | Pol beta primer extension/strand displacement, fluorescence kinetic | Potency, µM (top dose mostly 114 µM), inactives show at the highest dose activity change, negative = inhibition, usual class: inhibitors | hit rate 1.3% among 340,000; also: potency is read from the fitted curve at half-maximal effect; % is scaled to controls: 0 for no effect and ±100 for the full control effect
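Pol beta (10 nM) was preincubated with compound for 15 min at room temperature. The reaction was then started with 50 nM substrate and read immediately and after a further 10 min at room temperature.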
GALK inh confirm = Confirmation Assay for Inhibitors of Human Galactokinase (GALK); AID 2015, 2009; purified GALK, Kinase-Glo ATP depletion luminescence; shares compounds with Pol eta inh-1; hit rate 70% among 150; Potency, µM (series often up to 115 µM), inactives show top-dose activity, negative = inhibition, usual class: inhibitors
GALK redox cs = Confirmatory Assay for Inhibitors of Human Galactokinase (GALK): Phenol-HRP redox assay counterscreen; shares compounds with Pol eta inh-1; Phenol red-HRP H2O2 redox cycling, absorbance 600 nm; Potency, µM (doses to about 115 µM), for the others: at the highest dose activity change, negative = H2O2 signal, actives largely listed as inhibitors; hit rate 40% among 150
HEK293 viability = Secondary Assay for Inhibitors of Human Galactokinase (GALK): HEK-293 Cell Viability Assay; AID 2547, 2010; HEK-293 viability, ATP luminescence (CellTiter-Glo), 24/48 h; hit rate 10% among 170; shares compounds with Pol eta inh-1; Potency, µM (top dose mostly 46.1 µM), inactives show at the top dose activity change, negative = cytotoxicity, hits mostly inhibitors; also: potency is read from the fitted curve at half-maximal effect; % is scaled to controls: 0 for no effect and ±100 for the full control effect
Pol kappa inh-2 = qHTS for Inhibitors of Polymerase Kappa: Confirmatory Assay for Cherry-picked Compounds. shares compounds with Pol eta inh-1. purified Pol-kappa, fluorescent strand-displacement substrate. Potency, µM, usual class: inhibitors. hit rate 76% among 920. AID 720501, 2013; also: potency is read from the fitted curve at half-maximal effect
Pol eta inh-2 = qHTS for Inhibitors of Polymerase Eta: Confirmatory Assay for Cherry-picked Compounds; shares compounds with Pol eta inh-1; Pol eta primer extension, TAMRA/BHQ fluorescence, 10 min; Potency, µM, hits mostly inhibitors; hit rate 64% among 2,600; also: potency is read from the fitted curve at half-maximal effect
Starred values were filed as active, the others as inactive; ? = inconclusive; . = not tested or not shown; [ ] = dose if it differs, or a comment. The list is not random: actives were taken first. Their share in the collection is about 2.4%. Calls follow the shape of the dose curve; as a rule, active = well fitted curve in the direction sought with a large enough effect; inconclusive = small, poorly fitted or top-dose-only effect, or another doubt; inactive = no such curve, though single readings can be large; an effect the other way counts as inactive or inconclusive.

SMILES	FEN1 inhibitor	Pol iota inh	Pol kappa inh-1	WRN inhibitor	Pol eta inh-1	Pol beta inh	Pol eta inh-2	others
CCOC(=O)c1cc(-c2ccc(/C=C3/C(=O)N(c4ccc(C(=O)O)cc4)N=C3C)o2)ccc1Cl	-21%	1.4µM*	?	-23%[11.6 µM]	18µM*	-13%	.	GALK inh confirm=21µM*;GALK redox cs=12µM*;HEK293 viability=14%
Cc1ccc(OCC(=O)Nc2ccc(O)c(-c3nc4ccccc4o3)c2)cc1	-7%	11%	-9%	-1%	-13%	-12%	.
NS(=O)(=O)c1ccc(CCNc2nc3c(-c4cccc(F)c4)nnn3c3ccccc23)cc1	1%	10%	-6%	-22%	?	22%	.
CNc1ccc(Br)cc(C(=O)/C=C/c2ccc3c(c2)OCO3)c1=O	50µM*	3.2µM*	35µM*	?	10µM*	20µM*	?
Cc1cccc(Oc2nc3c(C)cccn3c(=O)c2/C=C(\C#N)c2nc3ccccc3[nH]2)c1	-6%	38%	-5%[60.1 µM]	.	7%	13%	.
O=C(CN1C(=O)S/C(=C\c2cccn2-c2ccc(C(=O)O)cc2)C1=O)Nc1ccc(F)cc1	.	.	.	.	.	.	30*
COC(=O)c1ccccc1NC1=C/C(=N\S(=O)(=O)c2ccc(C(=O)O)cc2)c2ccccc2C1=O	20µM*	1.1µM*	?	?	14µM*	32µM*	.	GALK inh confirm=?;GALK redox cs=12µM*;HEK293 viability=?
Cc1ccccc1-n1c(=O)c2c3c(sc2n2cnnc12)CCCC3	0%	15%	1%	.	-17%	0%	.
Cc1ccccc1N=Cc1cc2c(cc1[N+](=O)[O-])OCO2	-1%	31%	-11%	-22%[57.1 µM]	-15%	11%	.
COCCN(C(=O)COC(=O)Cc1coc2cc3c(cc12)CCC3)c1c(N)n(Cc2ccccc2)c(=O)[nH]c1=O	3%	28µM*	?	?	20µM*	.	76*
O=[N+]([O-])c1ccc2nc(-c3ccc(Cl)cc3)n(OCc3ccccc3)c2c1	8%	17%	-4%	-16%	-11%	20%	.
COc1ccc2c(c1)C(c1ccccc1C)CC(=O)O2 (centres undefined)	.	.	-23%	.	.	.	.
O=C1C(Cl)=C(N2CCC(C(=O)O)CC2)C(=O)c2ccccc21	-14%	?	-7%	-20%	10µM*	?	.	GALK inh confirm=30µM*;GALK redox cs=38µM*;HEK293 viability=-7%
O=C1/C(=C\c2ccco2)SC(=S)N1C1CCS(=O)(=O)C1 (centres undefined)	-27%	20µM*	?	-28%	?	40µM*	?
O=C(COC(=O)C1CCCC1)Nc1ncc(Cl)cc1Cl	1%	?	?	-34%	16µM*	.	?
S=c1[nH]nc(-c2ccco2)n1/N=C/C=C/c1ccco1	-30%	11µM*	79µM*	?	28µM*	35µM*	85*
COc1cc(-c2[nH]nc3c2C(c2ccoc2)C(C#N)=C(N)O3)cc(OC)c1OC (centres undefined)	-18%	?	?	-31%[57.1 µM]	?	18µM*	?
COC(=O)c1ccc(Cl)cc1NC(=O)N1CC(C)Oc2ccccc21 (centres undefined)	-4%	23%	0%	.	-17%	-7%	.
Cc1cccc2c1-c1sc(C(=O)NCc3ccccc3Cl)cc1CO2	11%	11%	-3%	.	-12%	16%	.
CN(C)c1ccc(/C=C2\CCc3ccccc32)cc1	0%	-11%	5%	.	.	.	.
Cc1ccc2c(C)c(C(=O)N3CCC(c4nc5ccccc5s4)CC3)oc2c1C	4%	14%	7%	.	-15%	-4%	.
c1coc(-c2nc3ccccc3nc2-c2ccco2)c1	-28%	?	?	?	50µM*	18µM*	?
Cc1cc(C)c(C)c(OCC(=O)Nc2ccc(S(=O)(=O)Nc3nc(C)cc(C)n3)cc2)c1	-13%	14%	-19%	.	.	1%	.
COc1ccc(/C=N\NC(=O)c2ccc(-c3ccccc3)cc2)c(OC)c1OC	-2%	29%	-8%	-12%	-8%	-1%	.
Cc1ccc(S(=O)(=O)c2nc(-c3ccco3)oc2SC(C)C)cc1	-24%	?	-24%	-28%	89µM*	-11%	?	Pol kappa inh-2=?
COC(=O)c1oc2ccccc2c1N	0%	?	-16%	0%	11%	5%	.
CCOCCCNC(=O)c1c[nH]c2ccc(S(=O)(=O)Nc3cccc(Cl)c3C)cc2c1=O	-16%	?	?	.	32µM*	28µM*	85*	Pol kappa inh-2=21*
O=c1c2oc3ccccc3c2n(Cc2ccccc2)c(=O)n1Cc1ccc2c(c1)OCO2	16%	16%	-12%	.	-22%	-1%	.
COc1cccc(CCNC(=O)c2cnc3sc(N4CCCC4)nn3c2=O)c1	-12%	25%	-4%	.	-8%	37%	.
